IL-1B inflam inh – inflammasome signaling inhibition, IL-1 beta readout | activity change, % at 57.5 µM | 4.7% of 360,000 active | THP-1 LPS/ATP IL-1B secretion, AlphaLISA, 16 h; hits give low values; in the data active = activity change below about -50%; inconclusive = mostly about -30% to -49%
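THP-1 cells pretreated 1 hr with compounds (up to 57.5 uM final), then stimulated with LPS (250 ng/mL final) plus ATP (1.25 mM final); secreted IL-1B measured by AlphaLISA after 16 hr, decreased signal indicating inhibition.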
TDP1 cell CPT – growth inhibition of DT40 Tdp1-/-;hTDP1 cells with camptothecin (screen for TDP1 inhibitors) | 12% of 420,000 active | AID 686979 | chicken DT40 Tdp1-/-;hTDP1 cells + 20 nM CPT, ATP luminescence, 48 h | Potency, µM (series often up to 46.2 µM), without a hit: top-dose activity change, negative = growth inhibition, usual class: inhibitors; note: potency is the fitted concentration of half-maximal effect; nearly all actives have a fitted effect of over 55% in size
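Chicken DT40 Tdp1-/- cells stably complemented with human TDP1 were seeded at 400 cells/well in medium containing 20 nM camptothecin, exposed to pin-transferred compounds, and grown at 37 °C for at least 48 hr. Viability was read as ATP luminescence.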
TDP1 cell noCPT – qHTS for Inhibitors of human tyrosyl-DNA phosphodiesterase 1 (TDP1): qHTS in cells in absence of CPT. DT40 Tdp1-/- hTDP1 cells, no CPT, ATP luminescence, 48 h. Potency, µM (highest dose often 46.2 µM), for the others: at the top dose activity change, negative = growth inhibition, most hits filed as inhibitors. 15% of 420,000 active. AID 686978, 2013; note: potency is the fitted concentration of half-maximal effect; nearly all actives have a fitted effect of over 55% in size
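Luminescent ATP content (CellTiter-Glo) served as the growth readout. Knockout chicken DT40 cells expressing human TDP1 were exposed to compounds without camptothecin for a minimum 48 hr at 37 °C.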
RORg inh – inhibitors of mouse ROR gamma transcriptional activity; P51450; Drosophila S2 Gal4-RORgamma UAS-luciferase reporter, 20 h; Potency, µM (top dose mostly 53.6 µM), inactives show at the highest dose activity change, negative = inhibition, actives largely listed as inhibitors; 5.4% of 310,000 active; AID 2551; note: potency is the fitted concentration of half-maximal effect; nearly all actives have a fitted effect of over 60% in size
Target sequence (P51450 whole entry, looked up, the tested form may be a part): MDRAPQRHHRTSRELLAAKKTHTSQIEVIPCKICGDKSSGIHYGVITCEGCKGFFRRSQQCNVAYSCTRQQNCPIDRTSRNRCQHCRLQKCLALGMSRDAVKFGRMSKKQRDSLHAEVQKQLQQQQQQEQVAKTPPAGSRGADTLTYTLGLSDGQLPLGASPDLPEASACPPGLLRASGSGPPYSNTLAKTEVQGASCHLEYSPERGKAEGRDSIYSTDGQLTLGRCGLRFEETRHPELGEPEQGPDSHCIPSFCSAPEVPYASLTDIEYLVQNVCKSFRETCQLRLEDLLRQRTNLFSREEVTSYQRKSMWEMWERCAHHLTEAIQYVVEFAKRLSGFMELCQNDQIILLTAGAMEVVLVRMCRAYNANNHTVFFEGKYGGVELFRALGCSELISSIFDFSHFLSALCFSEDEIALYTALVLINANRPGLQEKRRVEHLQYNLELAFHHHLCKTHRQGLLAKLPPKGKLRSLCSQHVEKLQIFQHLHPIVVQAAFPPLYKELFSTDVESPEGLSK
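A Gal4/UAS one-hybrid system in insect cells: metallothionein-promoter Gal4–ROR gamma fusion plus Photinus luciferase reporter. Copper sulfate 700 uM final, 20 hr ambient incubation, luminescent detection after 10 min with reagent.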
ELG1 repair inh – blocks ELG1-dependent DNA repair in HEK293T cells; HEK293T ELG1-luciferase reporter, luminescence, 16 h; DNA damage induced by 5-fluorouridine; Potency, µM (top dose mostly 46.1 µM), without a hit: at the highest dose activity change, negative = inhibition, actives largely listed as inhibitors; 2.3% of 330,000 active; note: potency is the fitted concentration of half-maximal effect; nearly all actives have a fitted effect of over 55% in size
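DMSO vehicle served as the neutral condition. Each well held 2,000 cells given 5-fluorouridine plus compound; after 16 hr at 37 °C/5% CO2, ONE-Glo was added and luciferase measured 30 min later.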
Gal4-VP16 FLuc – inhibits Gal4-VP16 luciferase reporter, ROR gamma counter-screen. Drosophila S2 Gal4-VP16 UAS-luciferase, luminescence, 20 h. Potency, µM (highest dose often 53.6 µM), for the others: at the highest dose activity, negative = inhibition, hits mostly inhibitors. 3.5% of 310,000 active. AID 2546;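 note: Gal4-VP16 expression switched on by copper sulfate through the metallothionein promoter; potency is the fitted concentration of half-maximal effect; nearly all actives have a fitted effect of over 50% in size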
An asterisk follows results filed as active; ? = inconclusive; / = no result shown; [ ] = another dose, or the depositor's remark. Most compounds without a hit are left out; they make up all but 21% or so of the library. Unless noted, calls come from the whole dose curve; as a rule, active = well fitted curve in the direction sought with a large enough effect; inconclusive = small, poorly fitted or top-dose-only effect, or another doubt; inactive = no such curve, though single readings can be large; an effect the other way counts as inactive or inconclusive. % is set by controls: 0 for no effect and ±100 for the full control effect.

SMILES | IL-1B inflam inh | TDP1 cell CPT | TDP1 cell noCPT | RORg inh | ELG1 repair inh | Gal4-VP16 FLuc
CC(C)(C)n1nnnc1C(c1ccccc1)N1CCN(c2c(Cl)cncc2Cl)CC1 (stereo not given) | -12 | ? | 16µM* | / | / | /
O=C(Nc1ccc(Cl)cc1Cl)c1ccc2c(=O)n3c(nc2c1)CCC3 | -7 | ? | 16µM* | / | ? | /
CCOC(=O)N1CCN(C(=O)C[C@@H]2C[C@@]3(C(=O)OC)CC(C)(C)CC=C3N(CCc3ccc(OC)c(OC)c3)C2=O)CC1 | ? | ? | 16µM* | / | / | /
O=C(CCN1C(=O)/C(=C/c2ccccc2F)SC1=S)NCCCN1CCOCC1 | -97* | ? | ? | -27% | 1% | -3%
CN(C)NC(=S)Nc1ccc2nc(-c3ccccn3)c(-c3ccccn3)nc2c1 | -10 | 18% | -9% | 13µM* | 15% | 16µM*
COc1cc(-c2noc(C)c2C(=O)NCCCn2ccnc2)cc(OC)c1OC | 5 | -1% | 0% | / | ? | /
Cc1c(C(=O)NCc2ccc3c(c2)OCO3)oc2ccc(S(=O)(=O)N3CCCCCC3)cc12 | -16 | ? | ? | 7% | / | -8%
CC(=O)OCC(=O)Nc1ccc([N+](=O)[O-])cc1Cl | -5 | 22% | 10% | -40% | 17% | 7%
COC(=O)[C@]1(C)N[C@H](c2ccc(-c3ccc(F)cc3)cc2)[C@@H]2C(=O)N(C)C(=O)[C@@H]21 | -16 | ? | ? | / | 1% | /
O=C(c1ccccc1)c1ccc(O)c(O)c1O | -7 | 4% | ? | / | / | /
COc1ccc(CNC(=O)C(C)n2nc(C)c3c(C)n(-c4ccc(C)cc4)nc3c2=O)cc1 (stereo not given) | -15 | 18µM* | ? | 12% | ? | 6%
Cc1ccc(OCc2nc(-c3ccc(C(=O)N4CCN(c5cccc(C(F)(F)F)c5)CC4)cc3)oc2C)cc1 | / | 16µM* | ? | / | / | /
O=C(CC(=O)c1ccccc1O)c1cccc(F)c1 | 28 | 6.5µM* | 4.1µM* | 7.1µM* | 0% | ?
COc1ccc(C(=O)CC(=O)Nc2ccc([N+](=O)[O-])cc2)cc1 | ? | 16µM* | ? | ? | ? | 3%
Cc1ccc(S(=O)(=O)N2CCN(c3nc(-c4cccs4)nc(C)c3C)CC2)cc1 | / | 10% | 8% | / | / | /
CCOc1ccc(C(=O)NC(=S)NC2CCCC2)cc1[N+](=O)[O-] | -13 | ? | ? | 5µM* | -28% | 16µM*
COc1cccc(C(=O)Nc2c3c(nn2-c2ccc(Cl)cc2)CS(=O)(=O)C3)c1 | / | -19% | ? | / | / | /
CC(C)(C)NC(=O)C1c2ccccc2OCC(=O)N1CCCN1CCOCC1 (stereo not given) | 37 | 5% | 2% | / | / | /
NC(=O)c1ccsc1NC(=O)COC(=O)Cc1c[nH]c2ccccc12 | 6 | ? | 16µM* | / | ? | /
CCOC(=O)/C=C/C(=O)OCC(=O)Nc1ccc(C)cc1 | -18 | -24% | ? | -24% | 5% | 17%
CSc1nc(C)cc(OCCNS(=O)(=O)c2cc(C)ccc2C)n1 | 12 | -9% | -16% | 0%[0.365 µM] | -19% | /
O=C1c2ccccc2OC2(C=Cc3ccccc3O2)N1Cc1ccccc1 (stereo not given) | 0 | 4.6µM* | 18µM* | 27% | -27% | 8%
Cc1cccc(NC(=O)c2cnccn2)c1 | -21 | -5% | 4% | 4% | 15% | -2%
COc1ccc(S(=O)(=O)Nc2nc3ccccc3s2)cc1OC | 35 | -8% | -21% | ? | 22% | 12%
CCOC(=O)N1CCC(NC(=O)c2ccc3c(c2)N(Cc2ccc(C)cc2)CCS3)CC1 | 24 | 21µM* | 21µM* | -4% | ? | 0%
SMILES | IL-1B inflam inh | TDP1 cell CPT | TDP1 cell noCPT | RORg inh | ELG1 repair inh | Gal4-VP16 FLuc
Cc1ccc(NC(=O)CC(=O)Nc2ccc(C)c(C)c2)cc1C | -4 | 23% | -16% | 3% | -9% | 4%
Cc1ccc(-c2nc(CS(=O)CC(=O)N3CCN(c4ccccc4)CC3)c(C)o2)cc1 (stereo not given) | -25 | 23µM* | 15µM* | 14% | -3% | -2%
CCOC(=O)N1CCN(S(=O)(=O)c2ccc(C(=O)N(CCN(C)C)c3nc4ccc(CC)cc4s3)cc2)CC1 | -18 | -12% | -5% | -22% | ? | -3%
Cc1ccccc1CN1C[C@@H]2C[C@@H](c3cn[nH]c3-c3ccccc3)N3CCC[C@@]23C1=O | -63* | ? | ? | 14% | 8% | -17%
CCN1C(=O)c2ccc(C(=O)Nc3ccc4c(c3)OCO4)cc2C1=O | -17 | 8% | -1% | -7% | ? | ?
CCc1nc2ccc(C(=O)NCCOc3ccc(OC)cc3)cn2c1N(C=O)Cc1ccc(OC)cc1 | 0 | 23µM* | ? | / | / | /
O=C(CCCCCn1c(=O)[nH]c2ccccc2c1=O)NCCc1ccccc1 | / | 0.29µM* | 0.46µM* | / | / | /
CCOC(=O)C1CCN(c2cc3c(cc2NC(=O)c2ccc(Cl)cc2)n(C)c(=O)n3C)CC1 | / | 8.2µM* | 2.6µM* | / | / | /
CCCNc1nc(C#N)nc(Nc2ccccc2)n1 | / | / | / | / | / | 9%
N#Cc1c(NC(=O)CSc2nc(N)cc(=O)[nH]2)sc2c1CCCCCC2 | 8 | ? | ? | -4% | ? | ?
CCc1nc2ccc(C(=O)N(C)CCN(C)C)cn2c1N(CC)C(=O)NCCc1ccccc1 | 3 | -13% | -10% | / | / | /
Cn1c(Cc2ccccc2)nnc1SCC(=O)Nc1ccc(N2CCOCC2)cc1 | 8 | -1% | -13% | 3% | ? | 2%
O=C(Nc1ccn(CCCNCc2cccc3ccccc23)c(=O)n1)OCc1ccccc1 | -62* | ? | ? | / | / | /
Cn1c2ccccc2c(=O)c2ccc(C#CC3(N)CCCCC3)cc21 | -86* | -96% | 13µM* | -37% | ? | -11%
CCc1ccc(OCCn2ccnc2)cc1 | -1 | 5% | -3% | -12% | 7% | -7%
CSc1ccc(CCNC(=O)c2ccc(-c3nc(COc4ccccc4)c(C)o3)cc2)cc1 | / | -10% | -17% | / | / | /

High-throughput results as filed in PubChem.
